Data taken from the supplement of paper PMC3545927.
This is one part of the list. How many sequences the whole screen found active is unknown.

Target: furin, P09958
Assay: furin cleavage Z-score vs untreated control; higher = more cleavage, active = 3.5 or more, inactive = 1 or less, 8 variable residues between constant flanks
In short: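 Cleavage by purified furin was measured on 8-mer peptides fused to a cDNA oligonucleotide and held on magnetic beads by their N-terminus. Reactions (0.01 ml, 1:10 enzyme:substrate) ran 7.5, 15 or 30 min in 50 mM HEPES pH 7.5 with CaCl2 and NaCl. Released DNA was adapter-tagged by PCR and sequenced, with read counts giving abundance. Log counts versus furin-free reactions were lowess-adjusted and scaled by median absolute deviation to give the cleavage Z-score.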

Chain of furin, P09958 (P09958 whole entry): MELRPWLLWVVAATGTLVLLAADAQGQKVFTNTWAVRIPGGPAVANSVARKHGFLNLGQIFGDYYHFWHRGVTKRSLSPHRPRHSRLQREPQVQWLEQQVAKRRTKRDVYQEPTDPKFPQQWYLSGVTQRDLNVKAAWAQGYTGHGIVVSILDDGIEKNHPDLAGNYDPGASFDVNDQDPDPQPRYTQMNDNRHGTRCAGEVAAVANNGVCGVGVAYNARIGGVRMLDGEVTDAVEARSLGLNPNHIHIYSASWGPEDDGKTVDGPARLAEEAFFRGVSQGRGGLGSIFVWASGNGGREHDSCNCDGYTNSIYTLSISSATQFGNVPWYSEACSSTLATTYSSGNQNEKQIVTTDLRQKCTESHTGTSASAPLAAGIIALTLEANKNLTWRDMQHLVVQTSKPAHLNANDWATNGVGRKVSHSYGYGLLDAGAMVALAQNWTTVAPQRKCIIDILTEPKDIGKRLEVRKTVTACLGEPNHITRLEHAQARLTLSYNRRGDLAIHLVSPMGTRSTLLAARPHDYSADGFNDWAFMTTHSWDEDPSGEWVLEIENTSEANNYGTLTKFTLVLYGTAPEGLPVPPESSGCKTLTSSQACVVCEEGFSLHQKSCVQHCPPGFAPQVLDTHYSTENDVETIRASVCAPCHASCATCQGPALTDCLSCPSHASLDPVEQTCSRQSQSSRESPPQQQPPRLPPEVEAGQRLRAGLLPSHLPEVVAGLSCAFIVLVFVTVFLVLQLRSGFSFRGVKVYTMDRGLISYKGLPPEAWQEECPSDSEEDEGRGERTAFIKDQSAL

Sequence | furin cleavage Z-score (7.5 min) | furin cleavage Z-score (15 min) | furin cleavage Z-score (30 min)
CAPLPPPKSPAGNASASA [HC1318] | -0.389 (inactive) | 0.488 (inactive) | -0.355 (inactive)
CAFGYGAKDVAGNASASA [HC1421] | 0.651 (inactive) | 1.8 | 1.24
CAAYQVRNSTAGNASASA [HC256] | -0.996 (inactive) | -1.12 (inactive) | -0.888 (inactive)
CAEDLVNLLPAGNASASA [HC1099] | 0.711 (inactive) | 1.96 | 0.196 (inactive)
CAEAVVCCSMAGNASASA [HC2123] | -0.484 (inactive) | 0.759 (inactive) | 0.473 (inactive)
CARHKRIPPEAGNASASA [FS-3254] | 0.983 (inactive) | 0.356 (inactive) | 0.464 (inactive)
CARHKRVGTLAGNASASA [FS-2143] | 0.0898 (inactive) | 0.0513 (inactive) | 2.38
CARHKRWHFIAGNASASA [FS-1824] | 2.19 | 2.25 | 4.89 (active)
CARHYRNVFHAGNASASA [FS-2557] | 1.27 | 2.18 | 5.01 (active)
CARHYRSNSPAGNASASA [FS-2027] | 1.06 | -1.02 (inactive) | -0.217 (inactive)
CARHKRVHSGAGNASASA [FS-1895] | -1.2 (inactive) | -0.376 (inactive) | -0.241 (inactive)
CARHKRTIPMAGNASASA [FS-2023] | 6.33 (active) | 8.53 (active) | 8.43 (active)
CARHYRWALGAGNASASA [FS-1719] | -0.124 (inactive) | 3.28 | 3.44
CARHGRDLYRAGNASASA [FS-2675] | 1.82 | 4.66 (active) | 6.11 (active)
CARHQRTENIAGNASASA [FS-2942] | -1.07 (inactive) | -2.42 (inactive) | -0.236 (inactive)
CAMEECEQHLAGNASASA [HC33] | -0.264 (inactive) | 1.94 | 0.732 (inactive)
CAEDVTSTWVAGNASASA [HC2171] | 0.61 (inactive) | -0.472 (inactive) | 0.123 (inactive)
CAEHEVPCHRAGNASASA [HC2455] | 0.493 (inactive) | 1.57 | 2.02
CARRARSAPAAGNASASA [FS-2368] | 10.3 (active) | 10.4 (active) | 8.53 (active)
CARRKKSAPAAGNASASA [FS-2514] | 4.51 (active) | 6.24 (active) | 5.54 (active)
CARRARGADAAGNASASA [FS-2512] | 2.72 | 3.57 (active) | 4.42 (active)
CARRKKALEIAGNASASA [FS-2593] | 0.898 (inactive) | 1.66 | 1.58
CARRKKSLSEAGNASASA [FS-3050] | 4.99 (active) | 7.01 (active) | 7.62 (active)
CARRKKSGRGAGNASASA [FS-2777] | 0.0968 (inactive) | 0.171 (inactive) | 1.92
CARRARVTDAAGNASASA [FS-2513] | 0.594 (inactive) | 0.414 (inactive) | 0.64 (inactive)
CAVAIKSLTEAGNASASA [HC1496] | 0.199 (inactive) | 0.138 (inactive) | 0.903 (inactive)

Sequence | furin cleavage Z-score (7.5 min) | furin cleavage Z-score (15 min) | furin cleavage Z-score (30 min)
CAVTSPLTTSAGNASASA [HC1059] | -0.539 (inactive) | -0.0107 (inactive) | -0.218 (inactive)
CAEVVTSTEVAGNASASA [HC2232] | -0.0344 (inactive) | 0.123 (inactive) | -0.271 (inactive)
CALPCSFTTLAGNASASA [HC498] | 0.311 (inactive) | 0.0716 (inactive) | 0.261 (inactive)
CAETTTPCSGAGNASASA [HC1978] | 0.473 (inactive) | 0.124 (inactive) | -0.446 (inactive)
CAGHRMAWDMAGNASASA [HC318] | -0.464 (inactive) | -0.574 (inactive) | -0.169 (inactive)
CATGLTHIDAAGNASASA [HC942] | -0.972 (inactive) | -0.954 (inactive) | 0.105 (inactive)
CAERPCHRPSAGNASASA [HC2333] | 1.21 | -1.94 (inactive) | 1.34
CAWICEVLSDAGNASASA [HC1152] | 0.155 (inactive) | 0.346 (inactive) | 0.769 (inactive)
CARRHIDLLVAGNASASA [HC290] | 1.11 | 0.566 (inactive) | 1.2
CAEVFTSTWVAGNASASA [HC2187] | 0.575 (inactive) | -0.109 (inactive) | -0.829 (inactive)
CADKSRSPRSAGNASASA [FS-409] | 6.8 (active) | 6.47 (active) | 6.46 (active)
CAYIERSPRSAGNASASA [FS-520] | 1.05 | 2.95 | 3.61 (active)
CAGSQLPCEPAGNASASA [HC1239] | -0.324 (inactive) | -2.36 (inactive) | 0.573 (inactive)
CANWAVRTKLAGNASASA [HC1634] | 1.9 | 0.613 (inactive) | -0.705 (inactive)
CAREKKSNSPAGNASASA [FS-2006] | -0.648 (inactive) | -0.595 (inactive) | -1.15 (inactive)
CARFARMIEQAGNASASA [FS-2257] | 1.16 | 3.39 | 3.53 (active)
CAREKRRSADAGNASASA [FS-2915] | 2.47 | 1.11 | 0.11 (inactive)
CAREKRSISDAGNASASA [FS-1889] | 9.34 (active) | 11.3 (active) | 8.9 (active)
CAREKRGGETAGNASASA [FS-2134] | -0.448 (inactive) | 0.845 (inactive) | 1.95
CAREKRAKIKAGNASASA [FS-2207] | -1.38 (inactive) | 0.0659 (inactive) | 0.59 (inactive)
CAREARVVSDAGNASASA [FS-2908] | -1.38 (inactive) | -0.98 (inactive) | -0.486 (inactive)
CAREKRSNSQAGNASASA [FS-2008] | 6.55 (active) | 8.6 (active) | 7.52 (active)
CAREKRAAEQAGNASASA [FS-1850] | 7.93 (active) | 9.37 (active) | 8.96 (active)
CARAPRSSSQAGNASASA [FS-3147] | 1.17 | 1.52 | 0.934 (inactive)
CARERRGREQAGNASASA [FS-1697] | 0.641 (inactive) | 1.84 | 1.15
CAQHLPYIEQAGNASASA [HC1017] | -0.597 (inactive) | -0.486 (inactive) | -0.755 (inactive)
